Results reported in PubChem BioAssay AID504832 (National Center for Advancing Translational Sciences (NCATS), 2011).
Out of some 310,000 compounds screened, about 18,000 (5.8%) were called active. Not shown: some 22% with an inconclusive outcome. For the sample, actives were picked, then their nearest neighbours and some compounds at random. Values without a mark were called inactive. Calls come from the whole dose curve; as a rule, active = well fitted inhibition curve with a large enough effect; inconclusive = small, poorly fitted or top-dose-only effect, or another doubt; inactive = no such curve, though single readings can be large or run the other way.

experiment: Primary qHTS for delayed death inhibitors of the malarial parasite plastid, 48 hour incubation; details: P. falciparum luciferase growth in erythrocytes; series mostly up to 28.7 µM; activity change, negative = inhibition: at the top concentration
Outline: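 Parasite viability was followed by luminescence of a genomically integrated firefly luciferase. Cultures held 0.1% parasitemia at 2% hematocrit (final), incubated under 5% CO2 at 37 C.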
% is set by controls: 0 for no effect and ±100 for the full control effect; potency is the fitted concentration of half-maximal effect.

Row | Structure (SMILES) | activity change, negative = inhibition [%] | Potency
1 | O=C(c1cccc(S(=O)(=O)N2CCOCC2)c1)N1CCOCC1 | 3.35 | 
2 | COC(=O)C1C(=O)NCC1c1ccc(OC)cc1 (stereo not drawn) | 23.4 | 
3 | O=C(Nc1c2c(nn1-c1cccc(Cl)c1)CS(=O)(=O)C2)c1cccs1 | -0.404 | 
4 | Cc1ccc(C23CC4CC(CC(C(=O)NCC(=O)O)(C4)C2)C3)cc1 | 18.8 | 
5 | COCCNc1ccc(-c2n[nH]c(=O)c3ccccc23)cc1[N+](=O)[O-] |  | 4.65 µM (active)
6 | CN(C)CCn1c2c(c(SCC(=O)Nc3ccccc3C(F)(F)F)nc1=O)CCCC2 | 5.64 | 
7 | CC1(C)Cc2c(cnn2-c2cccc(F)c2)C(NC(=O)c2cc[n+]([O-])cc2)C1 (stereo not drawn) | 5.83 | 
8 | Cc1ccc2nc(SCC(=O)N3CC(C)OC(C)C3)nc(=O)n2c1 (stereo not drawn) | -18.9 | 
9 | CCOC(=O)N1CCN(CCC(=O)Nc2ccccc2)CC1 | -15.3 | 
10 | CCCCC(=O)Nc1nnc(S(=O)(=O)N(C)Cc2ccco2)s1 | 21.1 | 
11 | Cc1noc(C)c1C(=O)NCCc1ccc(S(N)(=O)=O)cc1 | -3.59 | 
12 | COc1ccc(CCn2c(=N)c(C(=O)NCc3ccco3)cc3c(=O)n4cccc(C)c4nc32)cc1 |  | 0.465 µM (active)
13 | NC(=O)COc1ccc2c3c(c(=O)oc2c1)CCCCC3 | 25.1 | 
14 | O=C(CCC1CCCCC1)Nc1cc(C(F)(F)F)ccc1N1CCOCC1 |  | 11.7 µM (active)
15 | CC(=O)Nc1ccc(NC(=O)COc2ccc(-c3ccccc3)cc2)cc1 | 4.83 | 
16 | C/C(=N/OC(=O)c1c(-c2c(F)cccc2Cl)noc1C)c1cnccn1 | 77.4 | 
17 | O=C1C(Cc2ccc(O)cc2)NC(=S)N1Cc1ccccc1 (stereo not drawn) |  | 2.94 µM (active)
18 | CCN(CC(=O)Nc1ccc(NC(C)=O)cc1)C(=O)CSC(=S)N1CCCC1 | -12.7 | 
19 | CCC(=O)Nc1ccc2c(c1)nc(CCN1CCN(c3ccccn3)CC1)n2C | 6.45 | 
20 | CC(=O)c1ccc(-n2nnnc2SCC(=O)N2CCN(C(=O)c3ccco3)CC2)cc1 | -23.9 | 
21 | COC(=O)[C@H](Cc1ccccc1)NC(=O)Nc1ccc(OC)cc1 | -8.2 | 
22 | COc1ccc(CCNC(=O)C2CCCN(S(=O)(=O)c3ccc(OC)cc3)C2)cc1 (stereo not drawn) |  | 9.28 µM (active)
23 | Cc1cccc(NC(=O)c2cccnc2Cl)n1 | 9.63 | 
24 | CC1CN(C(=S)Nc2ccc(Br)cc2Cl)CC(C)O1 (stereo not drawn) | 9.95 | 
25 | CC(C)CN(C(=O)CSc1ncnc2sccc12)C1CCS(=O)(=O)C1 (stereo not drawn) | -15.5 | 
26 | COc1ccccc1Nc1nnc(SC(C)C(=O)NC2CC2)s1 (stereo not drawn) |  | 10.4 µM (active)
27 | COc1ccc(C(=O)CN(C(=O)c2ccc(Cl)cc2)N2C(=O)c3ccccc3C2=O)cc1 | -2.1 | 

Row | Structure (SMILES) | activity change, negative = inhibition [%] | Potency
28 | COc1cccc(CSc2nc3nc(C)cc(C)n3n2)c1 | 18.8 | 
29 | CCn1cc(CN2CCC(C(=O)Nc3cccc(-c4cccc(Cl)c4)c3)CC2)cn1 | -76.4 | 
30 | CC(=O)N1CCN(C(=O)c2cc(-c3ccc(C)o3)nc3ccccc23)CC1 | 14.6 | 
31 | CCOc1cccc(=NC2CCCCC2)c2c(C)[nH]c(C)c12 |  | 2.33 µM (active)
32 | CC(=O)NS(=O)(=O)c1ccc2c(c1)Cc1cc(S(=O)(=O)NC(C)=O)ccc1-2 | 20.5 | 
33 | O=C(Cn1nc([N+](=O)[O-])nc1Br)NC1CCCCC1 |  | 1.47 µM (active)
34 | O=C(c1ccc2nc(N3CCOCC3)sc2c1)N1CCN(c2ccc(Cl)cc2)CC1 | 9.24 | 
35 | CCOC(=O)C1=C(C)NC(=O)N(C(C)=O)C1c1ccc(Cl)cc1 (stereo not drawn) |  | 5.22 µM (active)
36 | COc1ccccc1N(C)S(=O)(=O)c1ccc(Cl)c(C(=O)N2CCC(C(N)=O)CC2)c1 | -11.5 | 
37 | CCCc1cc(C(=O)Nc2ccc(Cl)cn2)cs1 | 274 | 
38 | Cc1ccc(S(=O)(=O)N2CC(C)N(S(C)(=O)=O)C2)cc1 (stereo not drawn) | 8.27 | 
39 | CCN1CCN(CCNC(=O)c2ccc(/C=C3/Sc4ccccc4N(Cc4cccc(C)c4)C3=O)cc2)CC1 |  | 11.7 µM (active)
40 | CS(=O)(=O)Nc1ccccc1N=C(c1ccccc1)c1ccccc1 | -17.5 | 
41 | C=CCOc1c(CNn2cn[nH]c2=S)cccc1OC | 11.7 | 
42 | CCOC(=O)c1sc(NC(=O)c2sc(C)nc2C)nc1C | 19.2 | 
43 | CSc1nc2ccccc2c(=O)n1Cc1ccc(F)cc1 | -13 | 
44 | O=C(c1ccc(OC2CCN(Cc3ccccn3)CC2)cc1)N1CCCCCC1 | -17.7 | 
45 | Cc1cc(NC(=O)COc2ccccc2C#N)no1 | 209 | 
46 | COC(=O)c1ccccc1NC(=O)CSc1nc2c(c(=O)[nH]1)CCC2 | 20.7 | 
47 | Cc1cccc(OC(C)C(=O)N2CCc3ccccc3C2)c1 (stereo not drawn) | 0.0639 | 
48 | CCc1ccc(-c2cc(C)no2)cc1S(=O)(=O)NCCc1ccc(S(N)(=O)=O)cc1 | -28.2 | 
49 | CC(C)(C)c1ccc(C(=O)N2CCC(C(=O)N3CCCCC3)CC2)cc1 | -7.27 | 
50 | Cc1cc(C(F)F)nn1CC(=O)NC1CCCCCC1 | 10.4 | 
51 | COc1cccc(-n2c(=S)sc3c(=O)n(-c4ccccc4C)c(SCC(=O)O)nc32)c1 | 8.96 | 
52 | CCCCC[C@H]1CN(C2CCCCC2)C(=O)[C@@H]1CC(=O)NCc1ccc(OC)cc1 | -8.42 | 
53 | C#CC(C)(C)NC(=O)c1cnc(-c2ccccc2)nc1-c1ccccc1 | -21 | 
